A selection: hits, their analogues and other compounds. The true share with any hit is near 2.9%.
KDM5B inh = Primary screen for KDM5B Histone Demethylases FDH-coupled qHTS; Lysine-specific demethylase 5B (Homo sapiens), Q9UGL1; KDM5B demethylase, FDH-coupled NADH fluorescence (FDH is formaldehyde dehydrogenase); Potency, µM (doses to about 57.7 µM), most hits filed as inhibitors; 220,000 compounds, 2.6% hits; AID 1347165, 2019; also: potency is read from the fitted curve at half-maximal effect; 0% is about no effect; nearly all actives have a fitted effect of over 70% in size
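Here, H3K4me3 peptide (12.5 µM in substrate mix) is demethylated by KDM5BΔAP, 200 nM final, after 10 min compound exposure. Formaldehyde product is coupled through FDH (0.25 U/mL in mix) to NADH fluorescence; 30-min ΔRFU feeds dose-response curves.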
IP6K1 inh = Primary qHTS assay for small molecule inhibitors of Inositol hexaphosphate kinase 1 (IP6K1) | IP6K1 kinase, ADP-Glo luminescence, 2 h; hits give low values | AID 1645851, 2021 | 140,000 compounds, 0.81% hits | activity change, % (series mostly up to about 58 µM) | Inositol hexakisphosphate kinase 1 (Homo sapiens), Q92551; in the data active = activity change below about -25%; also: % is scaled to controls: 0 for no effect and ±100 for the full control effect
Target sequence (Q92551 whole entry, looked up): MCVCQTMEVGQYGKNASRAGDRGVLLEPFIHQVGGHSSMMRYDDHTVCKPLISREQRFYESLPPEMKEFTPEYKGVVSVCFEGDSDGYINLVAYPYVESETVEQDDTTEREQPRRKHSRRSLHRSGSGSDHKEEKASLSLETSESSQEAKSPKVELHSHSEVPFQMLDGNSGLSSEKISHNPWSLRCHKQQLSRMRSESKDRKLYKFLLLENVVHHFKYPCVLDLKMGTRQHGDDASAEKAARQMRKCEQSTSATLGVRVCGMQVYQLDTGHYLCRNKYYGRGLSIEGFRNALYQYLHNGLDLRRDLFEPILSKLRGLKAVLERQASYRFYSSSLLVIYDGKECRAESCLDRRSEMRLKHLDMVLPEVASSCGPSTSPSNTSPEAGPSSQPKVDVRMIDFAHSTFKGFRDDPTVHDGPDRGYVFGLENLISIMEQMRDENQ
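ADP-Glo luminescence measures ADP made by human IP6K1 during a 2 h RT reaction with ATP/IP6 (mix at 1.3 mM/130 uM); top library doses 57.5 and 19.1 uM final.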
HEK293 viab = GF-AFC viability counterscreen for inhibitors of alpha-synuclein gene (SNCA) expression; Potency, µM (highest dose often 57.1 µM), for the others: top-dose activity change, negative = cytotoxicity, actives largely listed as cytotoxic; 150,000 compounds, 0.12% hits; AID 1671193, 2021; HEK-293-SNCA-luc viability, GF-AFC fluorescence, 24 h;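 also: potency is read from the fitted curve at half-maximal effect; 0% = DMSO-treated cells and -100% = medium-only wells without cells; nearly all actives have a fitted effect of over 30% in size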
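Cytotoxicity counterscreen: after 24 h compound treatment of genome-edited SNCA-luciferase HEK-293 cells, live-cell protease substrate GF-AFC read by fluorescence after 30 min; activity scaled between DMSO (0%) and medium-only (-100%), curves Hill-fitted.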
SNCA expr inh = Primary qHTS assay for inhibitors of alpha-synuclein gene (SNCA) expression; AID 1671194, 2021; HEK-293 SNCA-luciferase knock-in, luminescence, 24 h; 140,000 compounds, 0.17% hits; Potency, µM (highest dose often 57.2 µM), for the others: at the highest dose activity change, negative = inhibition, usual class: inhibitors;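 also: potency is read from the fitted curve at half-maximal effect; plate controls were DMSO cells for no effect and cell-free wells for full effect; nearly all actives have a fitted effect of over 45% in size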
* = called active by the depositor; i = inactive; ? = inconclusive; · = no result given; ! = not confirmed by another sample; [ ] = another dose, or the depositor's remark. Unless noted, calls follow the shape of the dose curve; as a rule, active = well fitted curve in the direction sought with a large enough effect; inconclusive = small, poorly fitted or top-dose-only effect, or another doubt; inactive = no such curve, though single readings can be large; an effect the other way counts as inactive or inconclusive.

SMILES | KDM5B inh | IP6K1 inh | HEK293 viab | SNCA expr inh
Cn1cc(-c2cc(=O)c3ccnc(NCc4ccc5c(c4)OCO5)c3o2)cn1 | 32µM* | -16 | -3%[87.6 µM] | 6%[87.6 µM]
CNC(=O)CCn1ncc2cc(OCc3ccccc3-c3ccc(OC)cc3)ccc21 | 32µM* | -4 | -20%[87.6 µM] | 5%[87.6 µM]
Cn1c(=O)c2[nH]c(N3CCN(C(=O)c4ccccc4F)CC3)nc2n(C)c1=O | i | · | · | ·
Cc1cc(CNC(=O)c2cc(-c3ccccc3C)cc3c2OCCN3C)no1 | 35µM* | -18 | -6%[87.6 µM] | -5%[87.6 µM]
CCc1ccc(NC(=O)Cn2nc3n(c2=O)CCCC3)cc1 | i | -5 | 19% | 48%
O=C(NCc1cccnc1)c1nc(-c2cc(Cl)cc(Cl)c2)c2ccccn12 | i | -8 | 13% | 2%
CC(C)c1noc(-c2cccn3c(CNC(=O)CCc4ccccc4)nnc23)n1 | 14µM* | 1 | -8% | 1%
CC1CCN(C(=O)C2CCN(C(=O)c3cc4ccccc4n3C)CC2)CC1 | i | · | · | ·
Cc1nnc(-c2cc(-c3ccc(N4CCOCC4)cc3)ccn2)n1C1CCCCC1 | 32µM* | -10 | -13%[87.6 µM] | 8%[87.6 µM]
O=C(NCc1ccc(-c2ccc(F)cc2)o1)C1CC(=O)N(Cc2cccnc2)C1 (centres undefined) | 25µM* | 0 | -2% | 24%
CN1CC2(CCN(C(=O)c3n[nH]c4ccccc34)CC2)CC1C(=O)N1CCOCC1 (centres undefined) | i | -9 | 3% | -6%
O=C(NCc1ccncc1)C1CN(Cc2cccc(Br)c2)CC12CCOCC2 (centres undefined) | i | 11 | 4% | 44%
CNC(=O)Nc1cccn2nc(-c3ccccc3)nc12 | 25µM* | 19 | 2% | 176%
O=C(NCC1CC1)c1nc2c(o1)CCN(Cc1ccc3[nH]ccc3c1)CC2 | i | 20 | 0%[87.6 µM] | 15%[87.6 µM]
CCCCNC(=O)Cc1csc2nc(C)c(-c3cc(C)n(-c4cc(Cl)ccc4C)n3)c(=O)n12 | 25µM* | -4 | 6% | 5%
COc1ccc(N2CC(c3noc(-c4ccc(N(C)C)cc4)n3)CC2=O)cc1 (centres undefined) | 35µM* | 5 | 8% | 5%
CC(C)NC(=O)N[C@H]1C[C@H]2C(=O)NC[C@@H](CCC(=O)N3CCCC3)N2C1 | i | 48 | 6%[87.6 µM] | 7%[87.6 µM]
O=C1Nc2ccc(I)cc2C1=Cc1cc(Br)c(O)c(Br)c1 | · | · | -17% | -1%
Cc1ccc(C(=O)N2CCO[C@@H](COc3ccccn3)[C@@H]2c2ccccc2)cn1 | · | 9 | 0% | -7%
CN1CC(=O)N(CCCC(=O)Nc2cccc3cccnc23)C1=O | i | · | · | ·
Fc1ccccc1-c1csc(-c2ccccc2)n1 | i | · | · | ·
CCOC(=O)Oc1ccc(CCNC(=O)[C@H](CCSC)NC(C)=O)cc1OC(=O)OCC | · | 4 | -18%[23.9 µM] | -30%[25.6 µM]
Cc1cn2nc(C(=O)Nc3ccc4c(c3)OCCO4)cc2c(N2CCSCC2)n1 | 32µM* | 12 | -6% | -12%
COc1ccccc1N1CCN(S(=O)(=O)c2c(C)sc3ncn(CC(=O)Nc4ccc(C(F)(F)F)cc4)c(=O)c23)CC1 | i | 13 | 3% | -2%
Cc1cc(C)cc(-c2nc(C3CC(=O)N(c4ccc(F)cc4)C3)no2)c1 (centres undefined) | i | -3 | 12% | 7%
SMILES | KDM5B inh | IP6K1 inh | HEK293 viab | SNCA expr inh
CC(C)NC(=O)N[C@H]1C[C@H]2C(=O)NC[C@@H](CCC(=O)N3CCN(c4ccccc4)CC3)N2C1 | ? | 6 | 0% | 26%
COc1ccc(C(=O)N2CCCN(c3cc(-c4ccccc4)[nH]n3)CC2)cc1F | i | 5 | -19% | ?
CS(=O)(=O)N(Cc1ccccc1)c1ccc(C(=O)Nc2cccc(Cl)c2)cc1 | ? | -5 | 6.3µM* | -14%
Cc1cccc(C(=O)N2CCCC(c3noc(-c4cc5c(=O)[nH]c(C)cn5n4)n3)C2)c1 (centres undefined) | i | 0 | -11% | ?
Cc1ccc(-c2ccc3nnc(CNC(=O)c4cccc(N(C)C)c4)n3n2)cc1C | i | -16 | -10% | 144%
O=C(NCCc1cccc(F)c1)c1cccnc1 | i | · | · | ·
COc1ccc2c(c1)c1c(c(=O)n(Cc3ccccc3)c(=O)n1Cc1ccccc1Cl)n2C | i | -2 | -1% | 3.2µM*
O=C(O)CCCC(=O)N[C@H]1CO[C@H]2[C@@H]1OC[C@@H]2Nc1nccc(-c2ccc3c(c2)OCO3)n1 | 28µM* | 0 | 0% | ?
Cc1ncc(CO)c(CN2CCC3(CC2)Cc2ccccc2CNC3=O)c1O | 71µM* | 22 | -4% | 32%
Cc1cc(-c2cnc(Nc3ccc(F)cc3)c3c2CCO3)ccn1 | 13µM* | -17 | -10%[87.6 µM] | 52%[87.6 µM]
N#Cc1ccc(S(=O)(=O)N2CCCCCCNC(=O)CC2)cc1 | i | -6 | -4% | 15%
C[S+](=O)([O-])N1CC2(CCCN(CC3CCCCC3)C2)Cc2ccccc21 (centres undefined) | i | -12 | -4% | -23%
Cc1ccc(-n2ncc3c(N4CCCCC4)ncnc32)cc1Cl | i | -4 | 7% | 7.1µM*
Cc1ccccc1Cn1cc(-c2ccncc2)cc1C(=O)NC(C)c1ccccn1 (centres undefined) | 32µM* | 2 | -12% | 3%
O=C(NCc1cccnc1)c1nc(-c2ccc(F)cc2)c2cnccn12 | 28µM* | 0 | -7% | 7%
O=C(Nc1ccc(F)c(S(=O)(=O)N2CCOCC2)c1)C1CC(=O)N(CCc2ccccc2)C1 (centres undefined) | i | · | · | ·
CN1Cc2cccn2CC1CNC(=O)c1cccn1C (centres undefined) | ? | -10 | -1% | 0%
c1cc2nc(-c3ccsc3)[nH]c2cn1 | ? | 3 | 2%[87.6 µM] | 22%[87.6 µM]
Cc1ccc(Cl)cc1-n1nc(-c2c(C)nc3scc(CC(=O)N4CCOCC4)n3c2=O)cc1C | 28µM* | 25 | -8% | -13%
O=C(Nc1ccnn1C1CCN(Cc2ccc3c(c2)CCO3)CC1)c1ccccc1Cl | i | 5 | -5% | 8%
O=C(NC1CCCC1)N1CCN(C(=O)c2nc3cccnc3n(CCc3ccccc3)c2=O)CC1 | · | 3 | 3% | -8%
COCCNC(=O)c1nc(-c2ccc(OC)cc2)c2ccccn12 | 89µM* | -8 | 0% | 39%
CCc1nnc([C@@H]2CC(F)(F)CN2C(=O)c2ocnc2C)o1 | i | 10 | -6% | 14%
Cc1cccc(OCC(=O)N2CCC3(CC2)CN(c2ncccn2)CC3CO)c1 (centres undefined) | 20µM* | -5 | 10% | 9%
COc1ccc(-c2nc3cc(C)ccc3cc2CN2CCCC(CO)C2)cc1OC (centres undefined) | i | 19 | -8% | -2%

Assay outcomes as filed in PubChem BioAssay.
